Measured values published in ChEMBL document CHEMBL3988442, “University of Dundee, Small-Polar-MMV Screening Library” (2021).
In all, about 48,000 compounds went through this assay and about 13,000 (27%) showed an effect of 50% or more. This is one part of the list.

tested on: Wolbachia pipientis; assay: Anti-Wolbachia Cell-Based Screen; type: functional; set-up: scale not given: in the data most compounds retested in dose-response had high values; conditions: 5 µM

SMILES	Percent Effect [%]
CC(C)CNC(=O)CC1OCCc2ccsc21 (stereo unspecified)	-17.3
CCCNC(=O)Cn1cc(-c2ccccc2)cn1	1.367
COc1ccc(CC(=O)NCCNS(=O)(=O)c2ccc(C)cc2)cc1	90.25
COCCN(C)C[C@@H]1CN(c2cc(C)nc3ccccc23)C[C@@H]1CO	85.76
c1ccc(C2CN(C3CC3)CC3(CCN(Cc4cscn4)CC3)C2)cc1 (stereo unspecified)	-14.1
O=C(NCC1CC1)C1CN(C(=O)c2cccnc2)CC12CCOCC2 (stereo unspecified)	0.4189
COC(=O)N1CCN(c2ncnc3nc(C)cc(C)c23)CC1	98.52
Cc1cc(C2CCCN(CCCS(=O)(=O)c3ccccc3)C2)n[nH]1 (stereo unspecified)	-3.796
CS(=O)(=O)NCc1cn2c(n1)CN(Cc1ccoc1)CC2.O=C(O)C(F)(F)F	2.843
CC(C)C(=O)N1CCCN(C(=O)NC2CCc3ccccc3C2)CC1 (stereo unspecified)	16.47
CC(C)n1cnnc1CN(C)Cc1ccoc1	9.92
Cn1nc(CNC(=O)C2CC2)cc1C1CC1	4.922
COC1CN(C(=O)C2CC2)CCC(=O)N(C)c2ccccc21 (stereo unspecified)	115
CC(C(=O)N1CCc2ccccc2C1)n1cc(Br)cn1 (stereo unspecified)	4.145
O=C(Cc1ccccc1)N1CCC2(CC(=O)N(c3cccc(F)c3)C2)C1 (stereo unspecified)	-7.146
COc1ccc(C(=O)N(Cc2cnn(C)c2)C(C)C)cc1Br	9.999
OCCN(Cc1ccccc1)Cc1nc(-c2ccc3c(c2)OCO3)no1	99.41
CCN1C(=O)CC(c2ccccc2)C12CCN(c1ncc(C)cn1)CC2 (stereo unspecified)	-13.83
CN(C)c1cccc(C2CCCN2c2nc3c(cnn3C)c(=O)[nH]2)c1 (stereo unspecified)	1.208
Cc1ccccc1CSc1ncccc1C(=O)N(C)C	111
O=C(NCC1CCS(=O)(=O)C1)c1sccc1-c1ccc(F)cc1 (stereo unspecified)	-6.4
CC(C#N)CN(C)Cc1cc(Cl)cc2cccnc12 (stereo unspecified)	-4.416
CC(C)N1CC(C(=O)NCc2ccnc(-n3cccn3)c2)CC1=O (stereo unspecified)	-4.025
CCN(CC)C(=O)c1ccc(Cl)c(NC(=O)c2cc(C(C)C)on2)c1	105.3

SMILES	Percent Effect [%]
CCc1nc(C2CCCN2C(=O)CCCOc2cccc(F)c2)no1 (stereo unspecified)	-10.09
Cn1cc(-c2ncc3c(c2C(=O)O)CCN(CC2CCOC2)C3)cn1 (stereo unspecified)	111.7
COc1ccc(F)cc1C(=O)N1CCCC(n2nc(C)nc2C)C1 (stereo unspecified)	-10.5
CN(c1nccc(-c2cnc3sccn3c2=O)n1)C1CCCCC1	92.84
CCNc1ncc(C2CC(=O)Nc3c2cnn3Cc2ccncc2)cn1 (stereo unspecified)	0.3044
COc1c(CNC2CCN(c3ncccn3)CC2)c(C(C)C)nn1C	-7.484
N#CC1COCCN1S(=O)(=O)c1ccc2c(c1)CCC2 (stereo unspecified)	4.042
O=C(O)C1CCN(c2ccc(Sc3ccc(Br)cc3)nn2)CC1	-8.294
CN(C)C(=O)CN1CCC2(CCCN(Cc3ccsc3)C2)C1=O (stereo unspecified)	-8.794
O=CO.c1cc2nccc(CC3CCCN(C4CCOCC4)CC3)c2cn1 (stereo unspecified)	113.5
CC(C)N(C)S(=O)(=O)NCc1cccnc1N(C)C	34.56
O=C(Nc1ccccc1-c1cccs1)N1CCN(CC(F)F)CC1	-15.51
N#Cc1ccsc1N1CCC(Sc2ccncc2)C1=O (stereo unspecified)	81.54
Fc1cnc(N2CCCC3(CCN(c4ncccn4)C3)C2)nc1 (stereo unspecified)	88.49
COc1ccc(Cl)cc1CNC(=O)CN1CCC2(CCOC2)C1 (stereo unspecified)	5.478
COCc1noc(-c2ccc(N(C)Cc3cn(C)nc3C)nc2)n1	-0.7863
Cc1ccc(CN2Cc3cnn(C)c3C(COCC3CC3)C2)o1 (stereo unspecified)	20.07
CN(Cc1ccco1)C(=O)C1=NN(C)C(=O)CC1	140.7
COc1cccc2c1OCC(NCc1cnn(-c3ccccc3F)c1)C2 (stereo unspecified)	-11.75
COc1c(C2CCCN2Cc2nccn2C)c(C)nn1C (stereo unspecified)	8.453
CS(=O)(=O)NC[C@H]1OC[C@@H]2CCN(C(=O)c3cccnc3)C[C@@H]21	-2.955
c1ccc(-c2nc(CN3CCOC(Cn4cccn4)C3)no2)cc1 (stereo unspecified)	-5.165
N#Cc1ccc(CNC(=O)NC2CCN(CC(F)(F)F)C2)cc1 (stereo unspecified)	9.13
CC1CCN(c2nc3c(cnn3-c3ccccc3)c(=O)[nH]2)CC1	0.2654

SMILES	Percent Effect [%]
Cc1nc(CN2C(=O)CCC23CCN(Cc2ccco2)CC3)cs1	111.9
Cc1cccc(SC2CCN(C(=O)CCCS(N)(=O)=O)CC2)c1	79.05
CN1CC[C@H](N(C)Cc2ccccc2)C[C@H](O)C1	67.42
O=C(N[C@@H]1CNCCC[C@H]1O)c1ccc(OCCN2CCOCC2)cc1	0.8179
CS(=O)(=O)NC[C@H]1OC[C@H]2CN(CCc3ccccc3)CC[C@H]21.O=C(O)C(F)(F)F	87.13
CN(C)Cc1cc(=O)n2c(n1)CN(CC1CCOCC1)CCC2	-13.06
CCC(Nc1nc(C2CCCC2)nc2c1cnn2C)c1ccncc1 (stereo unspecified)	11.81
O=C([C@@H]1C[C@@H]2CCN(Cc3ccco3)C[C@H]2O1)N1CCCO1	-6.348
CC(C)N1C[C@H](NC(=O)c2coc(COc3cccc(F)c3)n2)[C@@H](O)C1	0.03825
Cc1cc(CN(C)Cc2ncc(C(C)(C)C)o2)no1	71.54
Cc1cc(S(C)(=O)=O)c(C)c(S(=O)(=O)NCC2CCCO2)c1 (stereo unspecified)	-7.327
CC(COc1ccccc1)NCc1nncn1C1CCCCC1 (stereo unspecified)	-38.9
CCn1cc(NC(=O)NCC(O)COc2cccc(F)c2)cn1 (stereo unspecified)	-10.6
Cc1cnccc1NCCn1ccnc1C1CCCCC1	3.788
OC(CNc1ncnc2c1CCNCC2)C(F)(F)F (stereo unspecified)	-1.789
COCc1noc(CN2CCC3(CC2)[C@H](O)C[C@@H]3OC)n1	101.4
CC1CN(C(=O)NCCn2ccnc2)CCO1 (stereo unspecified)	-11.62
CCOCC(O)CN1CCN(C(=O)CC(C)(C)C)CC1 (stereo unspecified)	2.808
CCCc1cc(C(=O)N2C[C@H]3CC=C(C)C[C@H]3C2)ccn1	-1.263
O=C(c1cc(F)cc(Cl)c1)N1C[C@@H]2CC[C@H](C1)N(Cc1ccccc1)C2	106.3
O=C(NCC1CCCOC1)c1ccc(-c2ccccc2)[nH]c1=O (stereo unspecified)	111.2
O=C(c1ccc(Cl)cc1)N1CCn2c(nn(-c3cccc(Cl)c3)c2=O)C1	114.6
COc1ccc(OC)c(-n2cnnc2C)c1	-0.7087
Cc1nc(CN2CCC23CCN(C(=O)c2ccco2)CC3)cs1	98.46

SMILES	Percent Effect [%]
Cc1cc(NC(=O)NCc2cccnc2OC(C)C)n(C)n1	8.95
CN(C)C(=O)Cn1cc(C#N)c(=O)c2cc(Br)ccc21	-22.43
Cc1cccc(N2CCc3ncc(CNc4ccccn4)n3CC2)n1.O=C(O)C(F)(F)F.O=C(O)C(F)(F)F	88.27
Cc1nc2c(c(C)c1CC(=O)Nc1cccc(C#N)c1)c(=O)[nH]n2C	-6.097
Cc1ccc(C(=O)N(C)S(C)(=O)=O)cc1Cl	-6.894
CCN1CCCC(O)(CNCc2ccccn2)C1 (stereo unspecified)	-18.44
CSCCC(NC(=O)c1nc(SC)ncc1Cl)C(=O)O (stereo unspecified)	130.6
Cc1occc1C(=O)N1CCC2(CCCN(CC3CC3)C2=O)C1 (stereo unspecified)	-3.086
COC1CCN(S(=O)(=O)N2CCCC2c2ccco2)CC1 (stereo unspecified)	-19.32
Cc1nn(C)c(Cl)c1CNCCOc1ccc2c(c1)OCO2	-10.2
Cc1ccc(C(=O)N2CCCC(c3nncn3C)C2)c(C)c1 (stereo unspecified)	142.4
CC(C)(C)n1ncc(NCC(O)c2ccccc2)c(Cl)c1=O (stereo unspecified)	108.9
c1ccc(COCC2CNCc3nccn3C2)nc1 (stereo unspecified)	-7.438
CCCNC(=O)c1cc2c([nH]c1=O)CC(c1cccs1)CC2=O (stereo unspecified)	1.208
CCc1csc(CNCC(=O)Nc2ccc(Cl)c(C)c2)n1	20.64
Cc1noc(C2CCCN(C(=O)c3cc(-c4ccccc4)on3)C2)n1 (stereo unspecified)	95.63
O=C(NS(=O)(=O)c1ccc(F)c(F)c1)c1cscn1	8.824
CNC(=O)C1(N(C)CCc2ccccc2)Cc2ccccc2C1	30.02
CC(=O)N1CCO[C@@H]2CN(C(=O)c3ccc4ccccc4c3)CC[C@@H]2C1	3.224
CN1CCC(N(C)CCC(=O)N2CCC(CCc3ccccc3)CC2)C1 (stereo unspecified)	-7.751
CCn1cnnc1CNC(=O)c1ccc(Br)cc1F	-45.58
OC(COCc1cccs1)CSc1nnc2ccccn12 (stereo unspecified)	9.754
CCOCCN1Cc2ncn(C)c2C(COCC2CCOCC2)C1.O=C(O)C(F)(F)F.O=C(O)C(F)(F)F (stereo unspecified)	-3.886
NC(=O)C1CN(C(=O)NCC2(c3ccc(F)cc3)CCC2)CCO1 (stereo unspecified)	2.915

SMILES	Percent Effect [%]
CCS(=O)(=O)N1CC[C@H]2O[C@@H](c3nnc(C)o3)CC[C@H]21	-3.387
CCC(=O)NC1CCCN(Cc2ccc(NC(C)=O)cc2)C1 (stereo unspecified)	21.19
Cc1cnc(N2CCC(OCCN3CCCCC3)C2)nc1C (stereo unspecified)	11.15
Cc1ccnn1CCC(=O)N1CCN(C2CCc3ccccc3C2)CC1 (stereo unspecified)	-3.022
CCC(C)CS(=O)(=O)NCCc1csc(N2CCCC2)n1 (stereo unspecified)	-21.99
Cc1ccc(N2CCCC(N(C)Cc3cc(C)on3)C2)nn1 (stereo unspecified)	-10.05
COC(=O)[C@H]1CCCCN1C(=O)c1cccc(-n2cccn2)c1	-1.168
Cc1ccn(CCC(=O)NC(C)Cc2ccco2)n1 (stereo unspecified)	108
CCc1nc(C)c(C2CC(=O)Nc3c2c(-c2cccnc2)nn3C)[nH]1 (stereo unspecified)	10.2
O=C(O)CC[C@@H]1CN(c2ncccc2F)CC[C@@H]1N1CCOCC1	1.489
CN(CCO)C[C@@H]1CN(C(=O)c2cccc(OC(F)F)c2)C[C@@H]1CO	95.7
O=C(NCC(F)(F)F)C1CSCN1S(=O)(=O)c1ccc(F)cc1 (stereo unspecified)	3.931
FC(F)(F)C1CN(Cc2cnc3c(-c4ccccc4)cnn3c2)CCO1 (stereo unspecified)	27.88
NC(=O)CCSCc1ccc(Br)c(F)c1	-4.384
O=S(=O)(c1ccccc1Cl)N1CCCC(c2ncc[nH]2)C1 (stereo unspecified)	-0.103
O=C(c1cc(=O)[nH]c(=O)[nH]1)N1CCCCC1c1ccc(F)cc1 (stereo unspecified)	-19.12
COc1ccc(F)cc1C(=O)N(C)Cc1cc(C)on1	2.319
COCC(=O)NC(c1ccc(Cl)cc1)C(F)(F)F (stereo unspecified)	5.635
COCC(=O)N1CCCC(c2nc(N(C)C)ncc2-c2ccccc2)C1 (stereo unspecified)	96.39
Cc1cnn(C2CCCN(C(=O)c3sccc3C#N)C2)c1 (stereo unspecified)	1.519
